From PubChem BioAssay (EPA / NIEHS)
Inconclusive results are not listed. Calls of active or inactive are those of the source. Rule for the calls: active = hit-call score of the fitted dose curve at least 0.9, where 1 is the maximum; inconclusive = response in the unintended direction; inactive = score below 0.9.

molecular target: Estrogen receptor (Homo sapiens) (UniProt P03372); experiment: ATG_ERa_TRANS: Attagene TRANS-FACTORIAL HepG2 Assay for human Estrogen Receptor alpha (ERa) (AID 2282970); details: HepG2 Attagene TRANS ERa GAL4 reporter, mRNA
Sequence (P03372 whole entry, looked up, the tested form may be a part): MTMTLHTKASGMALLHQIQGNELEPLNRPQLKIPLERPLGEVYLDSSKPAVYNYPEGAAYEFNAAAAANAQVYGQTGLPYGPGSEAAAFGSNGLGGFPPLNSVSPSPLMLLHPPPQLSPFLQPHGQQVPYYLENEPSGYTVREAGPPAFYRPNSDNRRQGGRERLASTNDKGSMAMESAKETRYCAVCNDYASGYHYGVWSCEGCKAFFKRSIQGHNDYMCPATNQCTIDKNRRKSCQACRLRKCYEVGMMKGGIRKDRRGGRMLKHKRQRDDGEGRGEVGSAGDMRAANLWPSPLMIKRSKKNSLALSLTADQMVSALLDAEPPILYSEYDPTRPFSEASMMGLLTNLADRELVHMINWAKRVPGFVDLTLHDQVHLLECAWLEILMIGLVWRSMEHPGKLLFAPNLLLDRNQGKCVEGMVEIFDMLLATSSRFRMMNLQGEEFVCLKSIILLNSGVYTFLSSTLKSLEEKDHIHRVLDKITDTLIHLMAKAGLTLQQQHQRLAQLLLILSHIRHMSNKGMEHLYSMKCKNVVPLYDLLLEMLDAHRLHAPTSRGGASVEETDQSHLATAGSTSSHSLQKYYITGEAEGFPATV
Method: ATG_TRANS is a cell-based, multiplexed-readout assay that uses HepG2, a human liver cell line, with measurements taken at 24 hours after chemical dosing in a 24-well plate.ATG_ERa_TRANS is one of 30 assay component(s) measured or calculated from the ATG_TRANS assay. It is designed to make measurements of mRNA induction, a form of inducible reporter, as detected with fluorescence intensity signals by Reverse transcription polymerase chain reaction (RT-PCR) and Capillary electrophoresis technology.Data from the assay component ATG_ERa_TRANS was analyzed into 1 assay endpoint. This assay endpoint, ATG_ERa_TRANS, was analyzed in the positive analysis fitting direction relative to DMSO as the negative control and baseline of activity. Using a type of inducible reporter, measures of mRNA for gain-of-signal activity can be used to understand the reporter gene at the transcription factor-level as they relate to the gene ESR1. Furthermore, this assay endpoint can be referred to as a primary readout, because this assay has produced multiple assay endpoints where this one serves a reporter gene function. To generalize the intended target to other relatable targets, this assay endpoint is annotated to the nuclear receptor intended target family, where the subfamily is steroidal.
Human liver HepG2 cells are transiently transfected with multiple reporter transcription units (MRTUs) in 6-well plates using FuGene 6 reagent (Roche; 3 ml FuGene/1 mg DNA). The MRTU constructs are regulated by a cis-regulating element (promoter). […] A major difference between the CIS and TRANS system is that in CIS activities of endogenous TFs are measured, whereas the TRANS assay evaluates changes in activities of exogenous, chimeric NR-Gal4 proteins. […] At the end of 24 hour incubation, total RNA was isolated using TriZol reagent (Invitrogen). The isolated RNA is then reverse-transcribed using oligo(dT) primer and Mo-MLV reverse transcriptase (Invitrogen) with DNAse I (Ambion) treatment for 30 min. The one-tenth of the produced cDNA was amplified by PCR using Taq DNA polymerase (Invitrogen) and two reporter sequence-specific primers. The PCR products were fluorescently labeled by primer extension with 6-arboxyfluorescein (6-FAM) 5'-labeled reporter sequence-specific primer (2 min at 95 C, 20 s at 68 C and 10 min at 72 C) and these products were digested with 5U of HpaI (New England Biolabs) for 2h at 37 C. […] The raw capillary electrophoresis data was processed using Attagraph software (Attagene).

Row | Compound | AC50 | outcome
1 | CCCCCCCOC(C)=O | 17.6 µM (active) | –
2 | N=C1N=C(N)c2ccccc21 | 100 µM (active) | –
3 | O=C(OCc1ccccc1)c1ccccc1O | 43 µM (active) | –
4 | CCCc1ccc(N)cc1 | – | inactive
5 | CCC(C)COC(=O)CC(C)C (stereo not given) | – | inactive
6 | O=C1OC2(c3ccc(O)cc3Oc3cc(O)ccc32)c2ccccc21 | 27.7 µM (active) | –
7 | CCCCCCCCCC(=O)OCC | – | inactive
8 | C1=COCCC1 | – | inactive
9 | CC(C)C(=O)c1ccccc1 | 0.604 µM (active) | –
10 | CCCO[Si](OCCC)(OCCC)OCCC | – | inactive
11 | [Cl][Dy]([Cl])[Cl] | – | inactive
12 | NC(N)=NC(N)=NCCc1ccccc1 | – | inactive
13 | CCC(C)(CCCC(C)C)OC(C)=O (stereo not given) | – | inactive
14 | CC/C=C\C#N | – | inactive
15 | COc1ccccc1O | – | inactive
16 | CCCCCCCCCCCCS | – | inactive
17 | CC(=O)CCc1ccc(O)cc1 | – | inactive
18 | CCC(C)(C)C1CCC(=O)CC1 | 28.2 µM (active) | –
19 | CC(=O)Nc1cc(S(=O)(=O)O)cc2cc(S(=O)(=O)O)c(N=Nc3ccccc3)c(O)c12 | – | inactive
20 | CCCCCCCCOC(=O)c1ccc(O)cc1 | 5.53 µM (active) | –

Row | Compound | AC50 | outcome
21 | CCCC1CCC(=O)CC1 | – | inactive
22 | O=C(O)c1ccc(C(=O)O)c(C(=O)O)c1 | – | inactive
23 | CC(=O)CCC=C(C)CCC=C(C)C | – | inactive
24 | OC[C@H]1O[C@@H](O[C@H]2[C@H](O)[C@@H](O)[C@H](O)O[C@@H]2CO)[C@H](O)[C@@H](O)[C@H]1O | – | inactive
25 | CN(C)C(=O)Nc1ccccc1 | – | inactive
26 | CCCc1ccc(O)cc1 | 12 µM (active) | –
27 | COC(=O)c1cccc(C(=O)OC)c1 | – | inactive
28 | Nc1ccc(N)c([N+](=O)[O-])c1 | 37.8 µM (active) [middle of 5 runs] | –
29 | CCC=C(C)C=O | 15.3 µM (active) | –
30 | C1COCO1 | – | inactive
31 | C[C@H](CCC(=O)O)[C@H]1CC[C@H]2[C@@H]3CC[C@@H]4C[C@H](O)CC[C@]4(C)[C@H]3CC[C@]12C | 26.3 µM (active) | –
32 | O=C(O)c1ccccc1O | – | inactive
33 | CCCCN(CCO)CCO | – | inactive
34 | COC(=O)C(C)Oc1ccc(Oc2ncc(C(F)(F)F)cc2Cl)cc1 (stereo not given) | – | inactive
35 | c1ccc(Cc2ccccc2)cc1 | – | inactive
36 | FC(F)(F)c1ccc(Cl)c(Cl)c1 | – | inactive
37 | CC(C)(O)CCc1ccccc1 | – | inactive
38 | C/C=C(\C)C(=O)OC/C=C(\C)CCC=C(C)C | – | inactive
39 | CCCCCCCCSCc1cc(C)c(O)c(CSCCCCCCCC)c1 | – | inactive
40 | c1ccc2scnc2c1 | – | inactive
